A selection: hits, their analogues and other compounds. The true share with any hit is near 5.4%.
APOBEC3G inh – APOBEC3G (human) deaminase inhibition. recombinant A3G, ssDNA deamination FAM/TAMRA fluorescence. actives 0.28% (n = 330,000). Q9HC16. inhibition, % at 20 µM;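 active = inhibition of at least 40% at 20 µM, with no more than 30% in the related APOBEC3A deaminase screen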
Target sequence (Q9HC16 whole entry, looked up): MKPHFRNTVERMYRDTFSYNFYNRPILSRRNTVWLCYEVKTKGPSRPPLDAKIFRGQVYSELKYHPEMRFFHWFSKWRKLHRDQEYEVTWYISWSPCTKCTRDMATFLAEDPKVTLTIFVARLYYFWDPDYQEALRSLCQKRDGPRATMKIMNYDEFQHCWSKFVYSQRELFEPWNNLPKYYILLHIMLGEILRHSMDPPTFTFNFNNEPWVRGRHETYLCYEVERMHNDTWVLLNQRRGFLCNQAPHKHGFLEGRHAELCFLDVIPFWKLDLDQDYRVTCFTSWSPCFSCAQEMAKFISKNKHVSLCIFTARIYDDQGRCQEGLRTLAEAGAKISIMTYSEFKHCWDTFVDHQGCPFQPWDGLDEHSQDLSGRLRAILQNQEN
A3A deaminase – human APOBEC3A DNA deaminase inhibition; P31941; actives 0.41% (n = 330,000); inhibition, % at 20 µM; recombinant A3A, FAM/TAMRA ssDNA deamination fluorescence;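 active = at least 40% inhibition at 20 µM here, with at most 30% in a related deaminase screen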
Target sequence (P31941 whole entry, looked up): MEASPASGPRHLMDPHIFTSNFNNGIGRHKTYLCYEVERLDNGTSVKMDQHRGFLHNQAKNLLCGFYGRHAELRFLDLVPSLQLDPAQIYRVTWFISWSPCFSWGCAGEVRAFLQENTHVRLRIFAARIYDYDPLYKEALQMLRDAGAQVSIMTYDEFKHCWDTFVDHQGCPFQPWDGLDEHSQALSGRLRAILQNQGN
rCAG RNA binder – molecules binding r(CAG) RNA repeats; actives 1.3% (n = 370,000); r(CAG) RNA repeat, TO-PRO-1 dye displacement fluorescence; inhibition, % at 3 µM;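 active = inhibition above the plate cutoff, the mean of all test compounds on that plate plus 3 SD, cut at about 35% in these data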;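 note: higher means more dye released from RNA so lower well fluorescence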
aDG glyco act – increases alpha dystroglycan glycosylation | AID 624168 | actives 0.22% (n = 360,000) | Pro5-aDG cells, alpha-DG glycosylation AlphaScreen (IIH6); 0% Pro5, 100% B10-LARGE cell signal | activation, % at 10 µM;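 active = activation of at least 8% versus controls, or a plate z-score of at least 8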;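 note: Pro5 are CHO cells carrying HIG-tagged alpha-DG that lacks glycosylation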
ALR H2O2 inh – blocks human ALR sulfhydryl oxidase activity; actives 3.8% (n = 290,000); AID 485317; P55789; purified ALR, DTT oxidation, H2O2 HRP-luminol luminescence; inhibition, % (test concentration not listed);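 active = mean replicate inhibition above about 79%, with every replicate also reaching it, limit read from the data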
Target sequence (P55789 whole entry, looked up): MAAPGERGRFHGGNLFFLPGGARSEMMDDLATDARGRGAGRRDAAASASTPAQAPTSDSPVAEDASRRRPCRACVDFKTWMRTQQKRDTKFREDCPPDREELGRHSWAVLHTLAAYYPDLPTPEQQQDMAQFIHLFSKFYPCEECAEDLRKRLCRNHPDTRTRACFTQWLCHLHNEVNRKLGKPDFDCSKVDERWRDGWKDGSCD
PHOSPHO1 block – PHOSPHO1 (human) inhibition; Q8TCT1; recombinant PHOSPHO1, absorbance phosphatase assay; inhibition, % at 13.3 µM; actives 1.1% (n = 290,000); AID 1565; in the data active = inhibition above about 60%
rCAG binder conf – r(CAG) RNA repeat binding, confirmation; inhibition, % at 3 µM; actives 70% (n = 4,300); AID 652065; TO-PRO-1 dye displacement fluorescence; shares compounds with rCAG RNA binder;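 active = inhibition above a per-plate cutoff, the mean inhibition of sample wells plus 3 SD, cut at about 35% in these data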;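 note: loss of TO-PRO-1 fluorescence as compound displaces dye from 1x1 AA loop RNA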
DNA CAG counter – counter-screen for rCAG RNA binders: DNA CAG dye complex inhibitors; shares compounds with rCAG RNA binder; d(CAG) DNA oligo TO-PRO-1 dye displacement, fluorescence; inhibition, % at 3 µM; actives 94% (n = 4,300);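 active = inhibition above its plate's cutoff, the mean test-well inhibition plus 3 SD, cut at about 4.8% in these data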;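 note: hits displace the dye from DNA and so lower well fluorescence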
Each line names hits and unclear results; the compound was inactive in the other large screens (follow-up assays come after a bar, where shown).

COc1ccccc1C1C2=C(N=c3s/c(=C/c4cccc(OCC(=O)O)c4)c(=O)n31)c1ccccc1CC2 (configuration not stated)	rCAG RNA binder 59 (no result: APOBEC3G inh, A3A deaminase) | rCAG binder conf 78 | DNA CAG counter 43
O=c1cc(CSc2nnnn2-c2ccccc2)nc(Nc2ccc(F)cc2)[nH]1	rCAG RNA binder 42.8 (no result: ALR H2O2 inh) | rCAG binder conf 42.5 | DNA CAG counter 14.8
COC(=O)CCC/C=C1/SCC(NC(=O)c2ccccc2)C1NC(C)=O (configuration not stated)	none
C[C@@H]1C[C@H]2[C@@H](C)C(=O)N3[C@H](c4ccccc4)[C@H](C)C[C@H]3[C@@H](C)C(=O)N2[C@@H]1c1ccccc1	none (no result: APOBEC3G inh, A3A deaminase, aDG glyco act, ALR H2O2 inh, PHOSPHO1 block)
Cc1ccc2oc(-c3cccc(NC(=S)NC(=O)/C=C/c4ccco4)c3)nc2c1	rCAG RNA binder 36.7 (no result: ALR H2O2 inh) | rCAG binder conf inactive | DNA CAG counter 9.8
CC(C)(C)c1ccc(/C=N/Nc2ccc(C(=O)O)cc2)cc1	rCAG RNA binder 39 (no result: ALR H2O2 inh) | rCAG binder conf 36 | DNA CAG counter 8.8
COc1ccc(C2c3[nH]c4ccccc4c3C[C@H]3C(=O)N(c4ccccc4C(=O)N4CCC[C@H]4C(=O)O)C(=O)N23)cc1 (some centres not stated)	rCAG RNA binder 37, ALR H2O2 inh 98 | rCAG binder conf 51 | DNA CAG counter 16
COc1cccc(C(c2c(C)[nH]n(-c3ccccc3)c2=O)c2c(C)[nH]n(-c3ccccc3)c2=O)c1OC	rCAG RNA binder 54 | rCAG binder conf 42 | DNA CAG counter 14
CC(C)c1ccc(/C=C/c2[nH]c(=O)[nH]c(=O)c2[N+](=O)[O-])cc1	rCAG RNA binder 40.2 | rCAG binder conf inactive | DNA CAG counter inactive
COc1ccc(CNCc2ccco2)cc1OCc1ccccc1	none
CCNC(=S)NNC(=O)c1cc(-c2cccc(C)c2)nc2ccccc12	rCAG RNA binder 43.2, PHOSPHO1 block 71.9 | rCAG binder conf 39.9 | DNA CAG counter 11.8
CCC1CCc2c(sc(NC(=O)c3ccco3)c2C(N)=O)C1 (configuration not stated)	none
O=C(NN=Cc1c(F)cccc1F)c1ccccc1NS(=O)(=O)c1cccs1	rCAG RNA binder 37.7 (no result: PHOSPHO1 block) | rCAG binder conf inactive | DNA CAG counter 4.6
CCOC(=O)[C@]12CCCC=C1N(Cc1ccc(Cl)cc1Cl)C(=O)[C@H](CC(=O)NCC1CCCCC1)C2	none (no result: APOBEC3G inh, A3A deaminase, ALR H2O2 inh, PHOSPHO1 block)
C=CCOc1ccc(Cl)cc1-c1noc(-c2csc([C@H]3C[C@H](O)[C@@H](CO)O3)n2)n1	none (no result: APOBEC3G inh, A3A deaminase, ALR H2O2 inh, PHOSPHO1 block)
Oc1ccc(C2Nc3cccc4cccc(c34)N2)c(O)c1	rCAG RNA binder 75 | rCAG binder conf 64 | DNA CAG counter 44
C[C@@H]1CN([C@H](C)CO)C(=O)c2c(c3ccccc3n2C)-c2ccccc2CO[C@@H]1CN(C)C(=O)CCN(C)C	none (no result: APOBEC3G inh, A3A deaminase, aDG glyco act, ALR H2O2 inh, PHOSPHO1 block)
Cc1ccc(S(=O)(=O)/N=C2\C=C(NS(=O)(=O)c3ccccc3)C(=O)c3ccccc32)c(C)c1	rCAG RNA binder 54 (no result: APOBEC3G inh, A3A deaminase, ALR H2O2 inh, PHOSPHO1 block) | rCAG binder conf 86 | DNA CAG counter 58
Cc1c(Nc2nc3ccccc3nc2NS(=O)(=O)c2ccccc2)c(=O)n(-c2ccccc2)n1C	none
C[C@@H]1CCCCO[C@H](CN(C)C(=O)Nc2ccccc2)[C@@H](C)CN([C@H](C)CO)C(=O)c2cc(NS(=O)(=O)c3cn(C)cn3)ccc2O1	none (no result: APOBEC3G inh, A3A deaminase, ALR H2O2 inh, PHOSPHO1 block)
O=C(COc1ccccc1[N+](=O)[O-])Nc1cc(C(=O)O)cc(C(=O)O)c1	none
NCc1ccc(-c2nc3ccccc3o2)cc1	none (no result: APOBEC3G inh, A3A deaminase, rCAG RNA binder, aDG glyco act, ALR H2O2 inh)
NC1=NC(=O)/C(=C\c2ccco2)S1	rCAG RNA binder 36.9 (no result: ALR H2O2 inh) | rCAG binder conf inactive | DNA CAG counter 5.7
Cc1cc2c(OCC(CNC(C)(C)C)OC(=O)c3ccccc3)cccc2[nH]1 (configuration not stated)	none (no result: APOBEC3G inh, A3A deaminase, aDG glyco act, ALR H2O2 inh, PHOSPHO1 block)
Cc1cccc(C)c1-n1c(SCC(=O)Nc2ccc(C(=O)O)cc2)nnc1-c1cccc(S(=O)(=O)N(C)C)c1	rCAG RNA binder 38 (no result: ALR H2O2 inh) | rCAG binder conf inactive | DNA CAG counter inactive
COc1ccc(Cl)cc1Nc1nc(-c2sc(NC(=O)c3ccco3)nc2C)cs1	rCAG RNA binder 35.4 | rCAG binder conf inactive | DNA CAG counter 17.0
CC(C)(C)c1ccc(C(=O)NC(CC(=O)O)c2ccc(OC3CCCC3)cc2)cc1 (configuration not stated)	rCAG RNA binder 39 | rCAG binder conf 43 | DNA CAG counter 8.0
CC(C)CCN1C(=O)c2ccc(C(=O)Nc3ccc(O)cc3C(=O)O)cc2C1=O	rCAG RNA binder 98 | rCAG binder conf 84 | DNA CAG counter 51
O=C(NNc1ccc(C(F)(F)F)cc1[N+](=O)[O-])c1ccc(NS(=O)(=O)c2ccc(F)cc2)cc1	rCAG RNA binder 71.0 (no result: APOBEC3G inh, A3A deaminase) | rCAG binder conf 60.9 | DNA CAG counter 22.1
Cc1noc(NS(=O)(=O)c2ccc(NC(=O)CSc3nnc4c(n3)[nH]c3ccccc34)cc2)c1C	rCAG RNA binder 65 | rCAG binder conf 67 | DNA CAG counter 32
CCCCn1c(NC(=O)c2ccccc2Cl)c(C#N)c2nc3ccccc3nc21	rCAG RNA binder 91 | rCAG binder conf 85 | DNA CAG counter 58
CCOc1ccc(-c2cccc(NS(=O)(=O)c3ccccc3[N+](=O)[O-])c2)nn1	rCAG RNA binder 34.7 (no result: PHOSPHO1 block) | rCAG binder conf inactive | DNA CAG counter 8.5
N#C/C(=N\Nc1ccc(S(=O)(=O)N2CCc3ccccc32)cc1)C(N)=S	rCAG RNA binder 84.8 | rCAG binder conf 61.7 | DNA CAG counter 26.7
Cc1ccc(COn2c(-c3ccc(Cl)cc3)nc3ccc([N+](=O)[O-])cc32)cc1	none
O=C(N[C@@H](Cc1ccc(Br)cc1)C(=O)O)OCC1c2ccccc2-c2ccccc21	rCAG RNA binder 39 | rCAG binder conf 69 | DNA CAG counter 28
O=[N+]([O-])c1cccc(S(=O)(=O)Nc2ccc(-c3ccc(N4CCCC4)nn3)cc2)c1	none (no result: PHOSPHO1 block)
O=C(COc1ccc(OCc2ccccc2)cc1)NN=C1CCCC1	none (no result: ALR H2O2 inh)
CC1=CN2C(=N)/C(=C/c3ccc([N+](=O)[O-])o3)C(=O)N=C2S1	rCAG RNA binder 53.0 (no result: APOBEC3G inh, A3A deaminase) | rCAG binder conf inactive | DNA CAG counter 15.3
N#Cc1cccc(NC(=O)OCCN2C(=O)CCC23CCC(c2ccccc2)CC3)c1 (configuration not stated)	none (no result: APOBEC3G inh, A3A deaminase, aDG glyco act, ALR H2O2 inh, PHOSPHO1 block)
CCc1ccc(CC2S/C(=C(\C#N)C(C)=O)NC2=O)cc1 (configuration not stated)	rCAG RNA binder 37 | rCAG binder conf inactive | DNA CAG counter inactive
CC[n+]1ccc(/C=C/c2ccc(N(C)C)cc2)c2ccccc21	none (no result: APOBEC3G inh, A3A deaminase, ALR H2O2 inh)
O=C(O)c1cc(S(=O)(=O)N2CCCCC2)sc1Cl	none
CCCCN1CC(C(=O)NCc2ccc(C)cc2)CC1=O (configuration not stated)	rCAG RNA binder 46 | rCAG binder conf inactive | DNA CAG counter inactive
CCC(C)NS(=O)(=O)c1ccc2[nH]c(=O)oc2c1 (configuration not stated)	none (no result: APOBEC3G inh, A3A deaminase, aDG glyco act, ALR H2O2 inh, PHOSPHO1 block)
